In PubChem BioAssay (NCI):
Compounds without any hit were thinned out: in the full panel of roughly 79,000, 15% have a hit. Unmarked numbers belong to inactive results. Calls of active or inactive are those of the source. Rule as the data show it: active = growth inhibition above about 70%; inactive = the rest.

Legend:
[1] = NCI Yeast Anticancer Drug Screen. Data for the rad50 strain (AID 155);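 also: 0% = growth of vehicle-only cultures of the same strain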; conditions: S. cerevisiae rad50 strain growth inhibition, stronger effect = higher value
Outline: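 Genetically altered yeast (DNA repair pathway); compound treatment; growth inhibition vs vehicle ctrl.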

[2] = NCI Yeast Anticancer Drug Screen. Data for the mec2-1 strain (AID 157); conditions: S. cerevisiae mec2-1 strain, stronger effect = higher value
Outline: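 Yeast mec2-1 mutant treated with compound. Readout: growth inhibition vs vehicle controls.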

[3] = NCI Yeast Anticancer Drug Screen. Data for the sgs1 mgt1 strain (AID 161);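 also: 0% = growth of cultures given vehicle only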; conditions: S. cerevisiae sgs1 mgt1 strain, stronger effect = higher value
Outline: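 Read-out: growth inhibition vs vehicle controls. Cells: mutant yeast strain deficient in DNA damage repair.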

[4] = NCI Yeast Anticancer Drug Screen. Data for the cln2 rad14 strain (AID 165);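 also: 0% = growth equal to vehicle treated cultures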; conditions: S. cerevisiae cln2 rad14 strain, stronger effect = higher value
Outline: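 cln2 rad14 yeast strain; compound exposure; growth inhibition read vs vehicle controls.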

[5] = NCI Yeast Anticancer Drug Screen. Data for the bub3 strain (AID 167); conditions: S. cerevisiae bub3 mutant strain, stronger effect = higher value
Outline: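 Yeast carrying a defined mutation is treated with each compound, and growth is compared with that of vehicle-exposed cells to give inhibition.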

[6] = NCI Yeast Anticancer Drug Screen. Data for the mlh1 rad18 strain (AID 175); conditions: S. cerevisiae mlh1 rad18 strain growth inhibition, stronger effect = higher value
Outline: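 Yeast w/ defined DNA-repair lesions; compound exposure; growth vs vehicle controls → % inhibition.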

[7] = at 5.0 µM (retest, dose inferred, filed as 0.5)
[8] = at 50.0 µM (retest, dose inferred, filed as 5.0)

`O=C1CCC(Cc2ccc(Cl)cc2Cl)C(=O)N1` (stereo not given) gave a growth inhibition [1, 7] of -8%, a growth inhibition [1, 8] of 3% and a growth inhibition ([1]; at 50.0 µM) of -7.6%. It also gave a growth inhibition [2, 7] of -3%, a growth inhibition [2, 8] of -6% and a growth inhibition ([2]; at 50.0 µM) of 6.15%. The growth inhibition [3, 7] was 45%, the growth inhibition [3, 8] was 95% (active) and the growth inhibition ([3]; at 50.0 µM) was 92.8% (active). The growth inhibition [4, 7] was -4%, the growth inhibition [4, 8] was -2% and the growth inhibition ([4]; at 50.0 µM) was -68.7%. It also gave a growth inhibition [5, 7] of -4%, a growth inhibition [5, 8] of 0% and a growth inhibition ([5]; at 50.0 µM) of -47.7%. For the same molecule, the growth inhibition [6, 7] was -5%, the growth inhibition [6, 8] was 3% and the growth inhibition ([6]; at 50.0 µM) was -7%.

Work on `CN(C)c1ccc(/C=C(\C#N)c2cccc(Cl)c2)cc1` yielded a growth inhibition [1, 7] of 1%, a growth inhibition [1, 8] of -8% and a growth inhibition ([1]; at 50.0 µM) of 16.7%. It also gave a growth inhibition [2, 7] of -1%, a growth inhibition [2, 8] of 1% and a growth inhibition ([2]; at 50.0 µM) of 18%. It also gave a growth inhibition [3, 7] of 4%, a growth inhibition [3, 8] of 12% and a growth inhibition ([3]; at 50.0 µM) of 10.8%. It also gave a growth inhibition [4, 7] of -3%, a growth inhibition [4, 8] of -25% and a growth inhibition ([4]; at 50.0 µM) of 69.4%. The growth inhibition [5, 7] was 5%, the growth inhibition [5, 8] was 14% and the growth inhibition ([5]; at 50.0 µM) was 13.7%. It also gave a growth inhibition [6, 7] of -3%, a growth inhibition [6, 8] of -11% and a growth inhibition ([6]; at 50.0 µM) of -4.75%.

In the case of `O=[N+]([O-])c1cc(Cl)cc(C(c2cc(Cl)cc([N+](=O)[O-])c2O)C(Cl)(Cl)Cl)c1O`, the growth inhibition [1, 7] is reported as 52%, the growth inhibition [1, 8] is reported as 94% (active) and the growth inhibition ([1]; at 50.0 µM) is reported as 97.7% (active). For the same molecule, the growth inhibition [2, 7] was 50%, the growth inhibition [2, 8] was 98% (active) and the growth inhibition ([2]; at 50.0 µM) was 98.4% (active). The growth inhibition [3, 7] was 38%, the growth inhibition [3, 8] was 92% (active) and the growth inhibition ([3]; at 50.0 µM) was 98.1% (active). For the same molecule, the growth inhibition [4, 7] was 36%, the growth inhibition [4, 8] was 96% (active) and the growth inhibition ([4]; at 50.0 µM) was 97% (active). For the same molecule, the growth inhibition [5, 7] was 33%, the growth inhibition [5, 8] was 96% (active) and the growth inhibition ([5]; at 50.0 µM) was 97.2% (active). The growth inhibition [6, 7] was 66%, the growth inhibition [6, 8] was 96% (active) and the growth inhibition ([6]; at 50.0 µM) was 98.3% (active).

In the case of `FC(F)(F)c1[nH]nc(-c2cccs2)c1N=NN1CCOCC1`, the growth inhibition [1, 7] is reported as 98% (active), the growth inhibition [1, 8] is reported as 98% (active) and the growth inhibition ([1]; at 50.0 µM) is reported as 98% (active). The growth inhibition [2, 7] was 100% (active), the growth inhibition [2, 8] was 99% (active) and the growth inhibition ([2]; at 50.0 µM) was 99.2% (active). The growth inhibition [3, 7] was 100% (active), the growth inhibition [3, 8] was 99% (active) and the growth inhibition ([3]; at 50.0 µM) was 97.2% (active). For the same molecule, the growth inhibition [4, 7] was 99% (active), the growth inhibition [4, 8] was 99% (active) and the growth inhibition ([4]; at 50.0 µM) was 98.6% (active). For the same molecule, the growth inhibition [5, 7] was 100% (active), the growth inhibition [5, 8] was 99% (active) and the growth inhibition ([5]; at 50.0 µM) was 98.6% (active). The growth inhibition [6, 7] was 100% (active), the growth inhibition [6, 8] was 99% (active) and the growth inhibition ([6]; at 50.0 µM) was 98% (active).

In the case of `Clc1cc2n[nH]nc2c(Cl)c1Cl`, the growth inhibition [1, 7] is reported as -6%, the growth inhibition [1, 8] is reported as 63% and the growth inhibition ([1]; at 50.0 µM) is reported as 74.8% (active). The growth inhibition [2, 7] was 6%, the growth inhibition [2, 8] was 84% (active) and the growth inhibition ([2]; at 50.0 µM) was 95.9% (active). For the same molecule, the growth inhibition [3, 7] was 16%, the growth inhibition [3, 8] was 83% (active) and the growth inhibition ([3]; at 50.0 µM) was 46.8%. The growth inhibition [4, 7] was -17%, the growth inhibition [4, 8] was 65% and the growth inhibition ([4]; at 50.0 µM) was 88.7% (active). For the same molecule, the growth inhibition [5, 7] was -13%, the growth inhibition [5, 8] was 48% and the growth inhibition ([5]; at 50.0 µM) was 85.8% (active). For the same molecule, the growth inhibition [6, 7] was 6%, the growth inhibition [6, 8] was 94% (active) and the growth inhibition ([6]; at 50.0 µM) was 93.3% (active).

In the case of `Cc1ccc(C(C)C)c(O)c1N/N=C/c1cc(Cl)ccc1O`, the growth inhibition [1, 7] is reported as 2%, the growth inhibition [1, 8] is reported as 55% and the growth inhibition ([1]; at 50.0 µM) is reported as 73% (active). It also gave a growth inhibition [2, 7] of 3%, a growth inhibition [2, 8] of 25% and a growth inhibition ([2]; at 50.0 µM) of -0.3%. The growth inhibition [3, 7] was 1%, the growth inhibition [3, 8] was 82% (active) and the growth inhibition ([3]; at 50.0 µM) was 41.9%. For the same molecule, the growth inhibition [4, 7] was 2%, the growth inhibition [4, 8] was 26% and the growth inhibition ([4]; at 50.0 µM) was -4.05%. The growth inhibition [5, 7] was 1%, the growth inhibition [5, 8] was 48% and the growth inhibition ([5]; at 50.0 µM) was 58.1%. For the same molecule, the growth inhibition [6, 7] was 2%, the growth inhibition [6, 8] was 83% (active) and the growth inhibition ([6]; at 50.0 µM) was 36.8%.

In the case of `CCOC(=O)NC(NNc1ccc([N+](=O)[O-])cc1[N+](=O)[O-])(C(F)(F)F)C(F)(F)F`, the growth inhibition [1, 7] is reported as 1%, the growth inhibition [1, 8] is reported as 99% (active) and the growth inhibition ([1]; at 50.0 µM) is reported as 97.3% (active). The growth inhibition [2, 7] was -3%, the growth inhibition [2, 8] was 99% (active) and the growth inhibition ([2]; at 50.0 µM) was 98.2% (active). For the same molecule, the growth inhibition [3, 7] was 6%, the growth inhibition [3, 8] was 99% (active) and the growth inhibition ([3]; at 50.0 µM) was 98.4% (active). The growth inhibition [4, 7] was 21%, the growth inhibition [4, 8] was 98% (active) and the growth inhibition ([4]; at 50.0 µM) was 98.7% (active). The growth inhibition [5, 7] was 19%, the growth inhibition [5, 8] was 97% (active) and the growth inhibition ([5]; at 50.0 µM) was 98% (active). For the same molecule, the growth inhibition [6, 7] was 4%, the growth inhibition [6, 8] was 98% (active) and the growth inhibition ([6]; at 50.0 µM) was 98.5% (active).

In the case of `CCCCc1cc2c(cc1O)CCC1C2CC[C@@]2(C)C1CC[C@@H]2O` (stereo not given in full), the growth inhibition [1, 7] is reported as 5%, the growth inhibition [1, 8] is reported as 96% (active) and the growth inhibition ([1]; at 50.0 µM) is reported as 67.5%. For the same molecule, the growth inhibition [2, 7] was -6%, the growth inhibition [2, 8] was 95% (active) and the growth inhibition ([2]; at 50.0 µM) was 78.5% (active). The growth inhibition [3, 7] was -5%, the growth inhibition [3, 8] was 95% (active) and the growth inhibition ([3]; at 50.0 µM) was 80.6% (active). The growth inhibition [4, 7] was 2%, the growth inhibition [4, 8] was 97% (active) and the growth inhibition ([4]; at 50.0 µM) was 86.8% (active). The growth inhibition [5, 7] was -27%, the growth inhibition [5, 8] was 96% (active) and the growth inhibition ([5]; at 50.0 µM) was 81.7% (active). For the same molecule, the growth inhibition [6, 7] was -2%, the growth inhibition [6, 8] was 96% (active) and the growth inhibition ([6]; at 50.0 µM) was 84.6% (active).

For `O=C(/C=C/c1ccc([N+](=O)[O-])o1)N1CCN(Cc2ccccc2)CC1`, the growth inhibition [1, 7] was 38%, the growth inhibition [1, 8] was 78% (active) and the growth inhibition ([1]; at 50.0 µM) was 75.1% (active). The growth inhibition [2, 7] was 33%, the growth inhibition [2, 8] was 75% (active) and the growth inhibition ([2]; at 50.0 µM) was 60%. For the same molecule, the growth inhibition [3, 7] was 55%, the growth inhibition [3, 8] was 92% (active) and the growth inhibition ([3]; at 50.0 µM) was 74% (active). It also gave a growth inhibition [4, 7] of 35%, a growth inhibition [4, 8] of 60% and a growth inhibition ([4]; at 50.0 µM) of 38.8%. The growth inhibition [5, 7] was 43%, the growth inhibition [5, 8] was 75% (active) and the growth inhibition ([5]; at 50.0 µM) was 62%. For the same molecule, the growth inhibition [6, 7] was 52%, the growth inhibition [6, 8] was 91% (active) and the growth inhibition ([6]; at 50.0 µM) was 58.6%.

With `Cc1c(C(C)(C)C)cc(C(C)(C)C)c(O)c1CN(C)Cc1c(C)c(C(C)(C)C)cc(C(C)(C)C)c1O` the growth inhibition [1, 7] was -3%, the growth inhibition [1, 8] was 8% and the growth inhibition ([1]; at 50.0 µM) was 99.5% (active). The growth inhibition [2, 7] was -8%, the growth inhibition [2, 8] was 3% and the growth inhibition ([2]; at 50.0 µM) was 99.3% (active). The growth inhibition [3, 7] was 3%, the growth inhibition [3, 8] was 33% and the growth inhibition ([3]; at 50.0 µM) was 99.6% (active). The growth inhibition [4, 7] was -6%, the growth inhibition [4, 8] was -3% and the growth inhibition ([4]; at 50.0 µM) was 99.5% (active). For the same molecule, the growth inhibition [5, 7] was -3%, the growth inhibition [5, 8] was 13% and the growth inhibition ([5]; at 50.0 µM) was 99.4% (active). For the same molecule, the growth inhibition [6, 7] was 4%, the growth inhibition [6, 8] was 17% and the growth inhibition ([6]; at 50.0 µM) was 99.5% (active).
